What all share (assay): NCI-60 one-dose screen, 48 h (100 = growth as untreated, 0 = no growth, -100 = all killed)
What all share (conditions): 10 µM unless noted

Assay [1] has as its system HCT-15 colon.
In assay [2] the test system is HT29 colon.
Assay [3] has as its system SNB-75 CNS.
The test system of assay [4] is SNB-19 CNS.
Assay [5] deals with U251 CNS.
Assay [6] deals with PC-3 prostate.
Assay [7] concerns SK-MEL-5 melanoma.
Assay [8] concerns UACC-62 melanoma.
Assay [9] has as its system LOX IMVI melanoma.
Assay [10] deals with SK-MEL-28 melanoma.
In assay [11] the test system is SK-MEL-2 melanoma.
In assay [12] the test system is SN12C renal.
Assay [13] deals with TK-10 renal.
In assay [14] the test system is ACHN renal.
Assay [15] deals with CAKI-1 renal.
The subject of assay [16] is A498 renal.
Assay [17] concerns MOLT-4 leukemia.
For assay [18], the system named is UO-31 renal.
The subject of assay [19] is CCRF-CEM leukemia.

About 83,000 compounds went through this panel and 20% of them were active in at least one assay; those are over-represented in the sample as a whole.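 Growth was measured after 48 h exposure to one concentration of compound in 96-well plates. Values under 10 count as active.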 Unmarked numbers belong to inactive results. Activity calls are given as the source filed them.

With `O=C(O)C(=Cc1c2ccccc2cc2ccccc12)C(=O)O`, the growth was 106% in [1]; 105% in assay [2]; 104% in assay [3]; 101% in assay [4]; 101% in [5]; 97.2% in assay [6]. In addition, the growth is 104% in assay [7]; 93.5% in assay [8]; 86.8% in assay [9]; 114% in assay [10]; 104% in assay [11]; 101% in assay [12]. Further, the growth is 93.3% in assay [13]; 97.6% in [14]; 99.9% in [15]; 83.3% in [16]; 92.4% in assay [17].

As for `Nc1cc2c(cc1N)-c1cc(N)c(N)cc1C2`, the growth in [1] is 97.4%; in assay [2] it was 107%; in assay [3], 79.9%; in assay [4] it was 107%; in assay [5] it was 99.1%; in assay [6], 80.5%. In addition, the growth was 101% in assay [7]; 99.9% in assay [8]; 94% in [9]; 115% in [10]; 111% in assay [11]; 94.9% in assay [12]. In addition, the growth in [13] was 110%; in [14], 96%; in assay [15], 93.8%; in assay [16] it was 63.5%; in assay [17] it was 92.3%.

Turning to `COc1ccc(OC)c(C(=O)c2oc3ccc(Br)cc3c2N)c1`, the growth in assay [1] is 24.2%; in assay [2] it was 7.35% (active); in assay [3], -29.4% (active); in [4], 38.3%; in [5] it was 9.85% (active); in assay [6], -1.02% (active). Moreover, the growth is 31.7% in assay [7]; 10.9% in [8]; 32.9% in assay [9]; 37.9% in assay [10]; -9.79% (active) in [11]; 39.4% in [12]. For the same compound, the growth in assay [18] is 27.5%; in assay [14], 50.7%; in assay [15], 0.0162% (active); in assay [16] it was -13.8% (active); in assay [19], 4.72% (active); in assay [17] it was 19.4%.

`CN(C)c1ccc(C2CC(c3ccccc3)=NN2/C=C2\SC(=O)NC2=O)cc1` (stereo not given): the growth in assay [1] was 85.9%; in [2] it was 108%; in assay [3], 83.6%; in assay [4], 87.6%; in assay [5], 103%; in assay [6], 91.3%. For the same compound, the growth was 78.8% in assay [7]; 90.7% in assay [8]; 74.3% in assay [9]; 91.1% in assay [10]; 113% in [11]; 87.3% in assay [12]. Moreover, the growth is 94.4% in assay [13], 81.5% in assay [14], 95% in assay [15] and 59.7% in assay [17].

Turning to `CCOC(=O)C1=C(CSC(=S)N(C2CCCCC2)C2CCCCC2)N(C)C(=O)NC1c1ccccc1` (stereo not given), the growth in assay [1] was 39.6%; in [2], 22%; in assay [3] it was 71.8%; in assay [4], 49.2%; in assay [5] it was 39.5%; in assay [6] it was 21.6%. Moreover, the growth in assay [7] is 14.7%; in assay [8], 46.1%; in assay [9], 33%; in assay [10], 75.8%; in assay [11] it was 55.6%; in [12], 71.2%. Moreover, the growth in [13] is 74%; in assay [14] it was 37.8%; in assay [15], 25.4%; in [19], 35.3%; in [17], 28.2%.

For `COc1cc(NCCCN=C(N)NC(N)=NC(C)C)c2ncccc2c1`, the growth in assay [1] was 89.8%; in [2], 58.9%; in assay [3] it was 75.3%; in [4], 77.7%; in assay [5], 70.8%; in [6], 45%. The growth is 27% in [7]; 90.1% in assay [8]; 80.8% in assay [9]; 84.4% in assay [10]; 16.2% in assay [11]; 38.1% in assay [12]. The growth is 107% in [13]; 94% in assay [14]; 94.7% in assay [15]; 120% in [16]; 57.7% in assay [17].

For the compound `COc1cc(CNC(=O)CCSc2nc3ccccc3c(=O)n2Cc2cc(OC)c(OC)c(OC)c2)cc(OC)c1OC`, the growth in [1] is 17.7%; in assay [2] it was 12.9%; in assay [3], 17.9%; in [4] it was 56%; in [5], 38.3%; in assay [6] it was 49.5%. The growth in assay [7] is 12.6%; in [8] it was 36.3%; in assay [9], 44.6%; in assay [10], 55.8%; in [11], -9.25% (active); in assay [12] it was 50.7%. For the same compound, the growth in assay [13] was 62%; in assay [14], 48.9%; in assay [15] it was 34.3%; in [16] it was 21.7%; in assay [19], 35.5%; in assay [17] it was 18.8%.

Turning to `NS(=O)(=O)c1ccc(NCC(=O)Nc2ccc(-c3nc4ccccc4s3)cc2)cc1`, the growth in assay [1] was 46.6%; in assay [2] it was 74.5%; in [3] it was 69.5%; in assay [4], 74.3%; in assay [5], 71.3%; in [6], 64.7%. Moreover, the growth was 71.3% in assay [7]; 38% in [8]; 13.1% in assay [9]; 99.4% in assay [10]; 87.8% in assay [11]; 47.8% in [12]. Also, the growth is 106% in [13]; 105% in assay [14]; 92.9% in assay [15]; 6.24% (active) in [19]; 6.23% (active) in [17].

For the compound `COc1ccc(-c2cn[nH]c2-c2cc(OC)c3c(c2)OCO3)cc1`, the growth in assay [1] was 18.6%; in assay [2], 5.01% (active); in assay [3], -12.9% (active); in assay [4] it was 41.7%; in assay [5] it was 9.27% (active); in [6], 11.1%. Besides, the growth in assay [7] was 32%; in [8], 15.8%; in assay [9], 22.8%; in assay [10] it was 39.4%; in assay [11] it was -9.32% (active); in [12], 34%. In addition, the growth in [18] was 27.8%; in assay [14], 39.5%; in [15] it was 24.9%; in [16], -18.8% (active); in assay [19], 2.12% (active); in assay [17] it was 3.98% (active).

Values taken from PubChem BioAssay (NCI).
